# Assay outcomes from PubChem.
# Most compounds without a hit are left out; they make up all but 21% or so of the library.
# Pf growth 48h: Primary qHTS for delayed death inhibitors of the malarial parasite plastid, 48 hour incubation | P. falciparum luciferase growth in erythrocytes, 48 h | 310,000 compounds, 5.9% hits | Potency, µM (top dose mostly 28.7 µM), for inactives: at the highest dose activity change, negative = inhibition, actives largely listed as inhibitors | AID 504832, 2011; also: potency is read from the fitted curve at half-maximal effect; % is scaled to controls: 0 for no effect and ±100 for the full control effect
#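 In quantitative HTS format, infected erythrocytes bearing luciferase-reporter parasites were treated for a single generation at 37 C. Luminescence after adding detection reagent served as the growth measure.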
# NS1 function inh: qHTS Assay for Inhibitors of Influenza NS1 Protein Function. Potency, µM (highest dose often 46.1 µM), without a hit: at the highest dose activity, positive = more growth. 270,000 compounds, 0.4% hits. AID 2326, 2010; calls by dose curve; also: potency is read from the fitted curve at half-maximal effect; actives are rising curves; nearly all actives have a fitted effect of over 50% in size
#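 In this qHTS, NS1 from influenza A is expressed in budding yeast, where it slows growth. Cells are switched from glucose to 2% galactose medium (pH 6.0, -URA), treated with compound, and growth recovery is read at OD600.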
# Pf growth 96h: Primary qHTS for delayed death inhibitors of the malarial parasite plastid, 96 hour incubation; P. falciparum luciferase reporter growth, 96 h; Potency, µM (titrated, usually from 28.7 µM), inactives show at the top dose activity change, negative = inhibition, most hits filed as inhibitors; 320,000 compounds, 6.9% hits; AID 504834, 2011; also: potency is read from the fitted curve at half-maximal effect; % is scaled to controls: 0 for no effect and ±100 for the full control effect
#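 Plates of compound plus infected erythrocytes (2% hematocrit, 0.05% parasitemia final) incubate 96 hours, 37 C, 5% CO2. Detection reagent added; reduced luminescence from the parasites' luciferase reporter flags inhibition.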
# SARS PLpro yeast: qHTS of Yeast-based Assay for SARS-CoV PLP | AID 485353, 2010 | Potency, µM (highest dose often 32.9 µM), for the others: top-dose activity, positive = growth rescue, most hits filed as activators | 330,000 compounds, 0.19% hits | S. cerevisiae expressing SARS-CoV PLpro, growth rescue; calls by dose curve; also: potency is read from the fitted curve at half-maximal effect; 0% is about no effect; nearly all actives have a fitted effect of over 55% in size
# CHX counter: Cycloheximide Counterscreen for Small Molecule Inhibitors of Shiga Toxin. max response, %. 300,000 compounds, 12% hits. cell reporter, cycloheximide protein synthesis inhibition counterscreen; in the data active = max response mostly above about 13%, no sharp cut-off; inactive = mostly below about 14%; also: read at 38.3 µM for the half of the compounds with a filed dose; 0% is about no effect
# Shiga toxin inh: A qHTS for Small Molecule Inhibitors of Shiga Toxin; Vero cells, Shiga toxin protein synthesis inhibition reporter; inhibition, % at 38.7 µM; 290,000 compounds, 9.2% hits; AID 2315, 2010; in the data active = inhibition mostly above about 28%, no sharp cut-off; inactive = mostly below about 43%; also: 0% is about no effect
# The depositor's hits bear a star; ? = inconclusive; nt = no result shown. Unless noted, calls follow the shape of the dose curve; as a rule, active = well fitted inhibition curve with a large enough effect; inconclusive = small, poorly fitted or top-dose-only effect, or another doubt; inactive = no such curve, though single readings can be large or run the other way.
SMILES,Pf growth 48h,NS1 function inh,Pf growth 96h,SARS PLpro yeast,CHX counter,Shiga toxin inh
CCNc1c(NC(=O)COc2ccc(Cl)cc2)c(=O)oc2ccccc12,?,1.4%,?,11.7%,-3.1,-3.2
C/C=C(\C)C(=O)NCCN1C2=NC[C@H](Cc3ccc(O)cc3)N2C[C@H]1Cc1ccc(O)cc1,?,0.0%,?,-2.9%,0.2,11.8
CSc1ccccc1C(=O)C1CCCN(Cc2cnn(-c3ccccc3)c2)C1 (stereo not drawn),?,-4.1%,135.4%,0.3%,0.9,-4.8
Cc1ccccc1-n1c(-c2ccoc2)nc2ccccc2c1=O,-20.7%,-5.9%,4.15µM*,-1.7%,6.8,12.1
Cc1ccc(C2CCN(C(=S)NC3CCCCC3)C2)cc1 (stereo not drawn),-2.1%,nt,?,-0.9%,19.8*,70.2*
O=C(OCC(=O)N1CCc2ccccc21)c1cccnc1Cl,96.0%,-8.2%,94.2%,-0.3%,34.7*,69.3*
O=C(COc1ccccc1)Nc1ccncc1Cl,48.2%,-7.8%,35.4%,5.7%,51.6*,92.3*
O=C(CSc1nnc(Cc2ccccc2)o1)Nc1ccc2c(c1)OCO2,nt,13.8%,183.8%,15.3%,38.1*,27.6
Cc1ccc(NC(=O)C2Cc3ccccc3C(=O)O2)cc1 (stereo not drawn),170.8%,nt,121.9%,0.1%,36.4*,86.8*
COc1ccc2nc(NCCO)[nH]c2c1,0.2%,0.7%,?,-8.1%,2.3,1.7
CC1CC(C)CN(C(=O)c2ccc3c(c2)N(Cc2ccccc2)CCS3)C1 (stereo not drawn),nt,-101.1%,?,-27.2%,-5.1,-10.5
CC(C)(C)c1ccc(N2C(=O)CSC2c2cccnc2)cc1 (stereo not drawn),1.17µM*,5.7%,?,0.6%,-1.5,-2.0
CCSc1nc2nn(-c3ccccc3)c(=O)c-2c2n1CCCCC2,-18.8%,3.4%,nt,-4.3%,0.9,-12.7
CC[C@@H](CCC=C(C)C)C(=O)N(Cc1ccccc1)c1ccccc1,8.28µM*,nt,?,3.4%,nt,nt
CCSc1nnc(NC(=O)C(C)Sc2nc3ccccc3[nH]2)s1 (stereo not drawn),4.3%,-9.8%,22.8%,21.8%,0.7,17.8
N#CC1=C2Sc3ccccc3N2CCCC1=O,-4.3%,-11.8%,59.8%,6.1%,30.8,22.2
c1ccc2[nH]c(NCc3ccc4c(c3)OCO4)nc2c1,-17.4%,0.6%,10.8%,-0.4%,34.4*,62.7*
COc1cc2c(cc1OC)CN(C(=O)CSc1nc(C)cc(C)c1C#N)CC2,?,9.4%,6.57µM*,10.8%,-1.6,-3.0
O=C(O)[C@@H](O)[C@@H](O)[C@@H](O)[C@@H](O)c1nc2ccccc2s1,nt,-32.1%,nt,nt,nt,nt
CCn1ccnc1CN1CCCC(C(=O)c2cc(Cl)ccc2OC)C1 (stereo not drawn),20.7%,1.2%,14.1%,-0.1%,-1.2,-3.1
Cc1cc2c(OCC(CNC(C)(C)C)OC(=O)c3ccccc3)cccc2[nH]1 (stereo not drawn),?,nt,-7.6%,nt,nt,nt
COc1ccc(CNC(=O)C(C)OC(=O)C23CC4CC(CC(O)(C4)C2)C3)cc1 (stereo not drawn),-0.5%,1.3%,6.6%,1.3%,0.3,5.4
Cc1cccc(-n2cc(-c3ccc([N+](=O)[O-])cc3)[nH]c2=S)c1,40.6%,17.8%,7.9%,-1.4%,24.1*,104.7*
CC(=O)N1CCN(c2ccc(NC(=O)c3ccco3)cc2Cl)CC1,37.7%,-3.7%,?,?,16.8*,42.5*
Cn1c(SCC(=O)Nc2ccc3c(c2)OCCO3)nnc1C1CC1,10.9%,1.5%,?,0.7%,1.4,-2.9
SMILES,Pf growth 48h,NS1 function inh,Pf growth 96h,SARS PLpro yeast,CHX counter,Shiga toxin inh
Brc1ccccc1OCCOc1cccc2cccnc12,82.3%,-5.9%,-15.7%,-15.7%,16.4*,68.0*
c1ccc(-c2csc3ncnc(NCc4ccccn4)c23)cc1,?,-7.1%,?,0.1%,-3.4,-5.8
Cc1ccc2c(CSc3nc4ccccc4c(=O)n3CCCO)cc(=O)oc2c1C,?,0.2%,?,1.4%,8.7,109.3*
CN1CCN(CC(=O)Nc2cccc3ccccc23)CC1,nt,0.7%,nt,nt,nt,nt
CC(C)(C)C(=O)OCc1nc(-c2ccc(C(F)(F)F)cc2)cs1,-5.6%,0.5%,35.5%,0.1%,18.9*,32.0
O=C(NCCc1ccc2c(c1)OCCO2)c1ccccc1F,112.1%,-22.4%,103.9%,13.5%,69.7*,91.4*
COc1ccc(S(=O)(=O)N2CCCCC2)cc1NC(=O)Cc1sc(C)nc1-c1ccc(F)cc1,11.7µM*,nt,?,0.4%,nt,nt
CCCCc1nc2cc(C(=O)N3CCC(OC)CC3)ccc2o1,31.1%,1.1%,49.5%,-3.9%,27.1*,44.4*
NC(=O)c1cc(S(=O)(=O)N2CC=C(c3ccccc3)CC2)cs1,-4.5%,-0.7%,6.4%,-0.5%,-3.6,-6.3
C=C(C)c1cccc(C(C)(C)NC(=O)Nc2ccc(Cl)cn2)c1,8.9%,-25.9%,?,-70.9%,4.5,13.1
COc1ccc(OC)c(CN2CCN(C(=O)Cc3ccccc3)CC2)c1,-1.1%,8.6%,11.7µM*,5.4%,-1.2,-1.7
CN(C(=O)c1ccccc1Cl)c1ccccc1C(=O)NCCc1ccccc1,-18.2%,0.3%,-5.4%,-1.1%,8.5,1.3
OCCNC(=S)NCCc1ccccc1,15.9%,7.6%,86.2%,4.3%,6.3,18.6
COC(=O)c1ccc(OCC(O)CN(CC(C)C)CC(C)C)cc1 (stereo not drawn),13.1µM*,-7.1%,?,4.0%,-2.6,-20.4
COC(=O)C1=C(N)OC(C)=C(C(C)=O)C12C(=O)N(C)c1ccccc12 (stereo not drawn),6.0%,-0.7%,8.28µM*,1.1%,-8.0,-15.5
CCOC(=O)c1ccsc1NC(=O)c1ccco1,23.7%,0.3%,?,-3.6%,9.5,2.0
CCOc1ccc(CN2CCN(C(=O)Cc3ccccc3)CC2)cc1,-0.6%,11.5%,6.57µM*,5.1%,-2.4,-2.6
CC[C@H](C)[C@H](NC(=O)[C@H](Cc1ccc(O)cc1)NC(=O)[C@@H](NC(=O)[C@H](CCCN=C(N)N)NC(=O)[C@@H](N)CC(=O)O)C(C)C)C(=O)N[C@@H](Cc1ccc(N)cc1)C(=O)N1CCC[C@H]1C(=O)N[C@@H](Cc1ccccc1)C(=O)O,nt,nt,nt,nt,1.7,10.8
CCCN1C(=O)c2cccc3c(N4CCCCC4)ccc(c23)C1=O,-0.6%,3.4%,13.1µM*,17.7%,-1.7,-6.8
